Screening results: PubChem BioAssay, several laboratories
The list is not random: actives were taken first. Their share in the collection is about 2.6%.
LGR2 inh = inhibitors of bursicon-induced LGR2 CRE-luciferase signal, primary screen, cell-based, HEK293, CRE-luciferase reporter, bursicon stimulation. Drosophila bursicon receptor LGR2 (rickets). bursicon-stimulated, 4 h. inhibition, % at 9.99 µM. actives 0.35% (n = 380,000). AID 720647, 2013;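 active = drop in luminescence signal, shown as inhibition above about 50% in the replicate tests, limit read from the data, passing the limit was not always enough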;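 also: agonist challenge used bursicon conditioned medium at about half maximal strength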
aDG glyco act = activators of alpha-DG glycosylation, primary screen, uHTS, Pro5-aDG cells, AlphaScreen; actives 0.22% (n = 360,000); alpha-DG glycosylation AlphaScreen (IIH6); 0% Pro5, 100% B10-LARGE cell signal; activation, % at 10 µM; AID 624168, 2012;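 active = activation of at least 8% versus controls, or a plate z-score of at least 8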;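 also: Pro5 are CHO cells carrying HIG-tagged alpha-DG that lacks glycosylation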
EBV LMP1 NFkB = EBV LMP1-driven NF-kappaB luciferase reporter inhibitors, primary screen, cell-based, luminescence, single point. actives 0.69% (n = 350,000). LMP1-induced NF-kappaB luciferase reporter cells. AID 504558, 2011. inhibition, % at 12.5 µM; in the data active = inhibition above about 41%;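 also: 0% = neutral control wells and 100% = reference inhibitor control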
TROY NFkB inh = inhibitors of TROY-driven NF-kB signaling, primary screen, Q293 LMP1-TROYcd cells, NF-kB luciferase, uHTS; inhibition, % at 10 µM; Q293 LMP1-TROYcd NF-kB luciferase reporter, 4 h; actives 0.98% (n = 360,000);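 active = compounds whose plate-normalised and pattern-corrected inhibition of the luciferase reporter signal at the single screening dose is 50% or more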
TWEAK-Fn14 inh = inhibitors of TWEAK-Fn14 signaling, primary screen, luciferase reporter cells, uHTS; AID 1159606, 2016; inhibition, % at 10 µM; actives 2% (n = 360,000); TWEAK-stimulated Fn14 reporter cells, luciferase luminescence, 8 h; in the data active = inhibition above about 50%
HSP90 refold inh = HSP90 inhibitors, primary screen, cell lysate, luminescence; AID 1789, 2009; Rabbit reticulocyte lysate, luciferase refolding luminescence, 3 h; Heat shock protein HSP 90 (rabbit reticulocyte lysate; luciferase refolding); actives 0.91% (n = 290,000); inhibition, % at 5.6 µM;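 active = inhibition above the screen-wide mean plus 3 SD, computed separately per campaign, cut at about 16% in these data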;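 also: 0% = DMSO wells and 100% = 60 µM geldanamycin wells; inhibitors lower the luminescence because luciferase stays unfolded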
HSP90 inh confirm = HSP90 inhibitors, confirmation, cell lysate, luminescence | shares compounds with HSP90 refold inh | rabbit reticulocyte lysate, luciferase refolding luminescence, 3 h | actives 64% (n = 2,300) | AID 1846, 2009 | inhibition, % at 5.9 µM; in the data active = inhibition above about 18%;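 also: 0% = vehicle wells and 100% = reference inhibitor wells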
luciferase ctr = firefly luciferase inhibitors, HSP90 counter-screen, confirmation, artefact control for HSP90 inhibitor project, biochemical, luminescence, triplicate | shares compounds with HSP90 refold inh | purified native firefly luciferase | inhibition, % at 5.9 µM | actives 48% (n = 2,300) | AID 1847, 2009;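 active = inhibition above the mean inhibition of all tested sample wells plus 3 SD, cut at about 10% in these data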;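 also: 0% = DMSO with luciferase and 100% = wells lacking luciferase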
Target sequence (P08659 whole entry, looked up): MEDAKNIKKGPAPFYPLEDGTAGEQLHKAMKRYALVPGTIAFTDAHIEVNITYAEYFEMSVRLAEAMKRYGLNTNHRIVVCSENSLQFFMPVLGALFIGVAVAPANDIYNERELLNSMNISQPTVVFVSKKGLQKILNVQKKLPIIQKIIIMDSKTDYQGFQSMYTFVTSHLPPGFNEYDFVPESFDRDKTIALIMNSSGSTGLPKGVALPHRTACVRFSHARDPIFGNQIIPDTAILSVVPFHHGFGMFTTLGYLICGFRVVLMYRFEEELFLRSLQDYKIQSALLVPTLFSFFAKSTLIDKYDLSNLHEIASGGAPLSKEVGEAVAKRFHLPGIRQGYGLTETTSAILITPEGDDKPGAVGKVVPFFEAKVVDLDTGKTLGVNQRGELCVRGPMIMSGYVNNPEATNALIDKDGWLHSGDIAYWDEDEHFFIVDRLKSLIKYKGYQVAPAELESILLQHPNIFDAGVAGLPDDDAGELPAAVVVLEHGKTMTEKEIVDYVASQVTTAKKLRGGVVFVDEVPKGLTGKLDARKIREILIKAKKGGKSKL
* marks the source's active call; other numbers are inactive results; / = no result given.

SMILES	LGR2 inh	aDG glyco act	EBV LMP1 NFkB	TROY NFkB inh	TWEAK-Fn14 inh	HSP90 refold inh	HSP90 inh confirm	luciferase ctr
Cc1ccc(NC(=O)CSc2ccccc2)cc1S(=O)(=O)N1CCCCC1	5	0	6	17	18	/	/	/
C[C@@H]1CN([C@H](C)CO)S(=O)(=O)c2ccc(-c3ccc(C#N)cc3)cc2O[C@@H]1CN(C)C(=O)CN(C)C	22	/	/	/	/	/	/	/
COc1cc(/C=N/Nc2ccc(C(=O)O)cc2)ccc1O	23	1	29	27	72*	38*	63*	54*
CCCC#Cc1ccc2c(c1)O[C@@H](CN(C)C(=O)Nc1ccc(OC)cc1)[C@@H](C)CN([C@@H](C)CO)S2(=O)=O	10	/	/	/	/	/	/	/
O=C1N/C(=C\c2nc3ccccc3s2)c2ccccc21	/	/	/	/	/	21*	53*	25*
O=C(O)c1cccc(-c2nnn(Cc3ccccc3Cl)n2)c1	/	0	36	-42	0	59*	77*	81*
Cc1cc(C(=O)Cn2nc(C(=O)O)c3ccccc3c2=O)c(C)n1-c1ccccc1	-49	0	9	70*	35	25*	62*	31*
COCC(=O)N1C[C@H](C)[C@H](OC)CN(C)C(=O)c2cc(NC(=O)c3ccccc3)ccc2OC[C@@H]1C	-1	/	/	/	/	/	/	/
Cc1ccc(S(=O)(=O)N(C)C[C@H]2Oc3c(NS(=O)(=O)c4cccs4)cccc3C(=O)N([C@H](C)CO)C[C@@H]2C)cc1	-38	/	/	/	/	/	/	/
NC1=NS(=O)(=O)NC1c1cccc(Cl)c1 (configuration not stated)	-3	0	3	1	82*	22*	-3	-6
O=C(NC(=S)Nc1ccc(-c2ccc(CO)o2)cc1)c1cccs1	/	0	-10	-9	-5	24*	5	-13
Cc1cc2c(=O)oc(-c3ccccc3Br)nc2s1	4	0	10	2	10	11	/	/
CCCC(=O)N1CCC2(CC1)CN(Cc1cccnc1)[C@@H](CO)c1[nH]c3cc(OC)ccc3c12	-5	/	/	/	/	/	/	/
C=CCN=c1scc(-c2ccco2)n1/N=C/c1ccc(O)c(O)c1O	-18	0	-46	-7	48	17*	25*	-22
Nc1c(C(=O)Nc2cccc(C(=O)O)c2)sc2nc3c(cc12)CCCC3	76*	0	57*	-49	29	91*	97*	90*
CO[C@H]1CN(C)C(=O)c2cc(NC(=O)C3CC3)ccc2OC[C@H](C)N(C(=O)c2cccnc2)C[C@@H]1C	1	/	/	/	/	/	/	/
Cc1cc(/C=N/Nc2nc(N)ncc2[N+](=O)[O-])c(C)n1-c1ccccc1F	/	/	/	/	/	78*	94*	89*
O=C(O)c1ccc(N/N=C/c2ccc3nccnc3c2)cc1	96*	0	82*	54*	102*	92*	92*	85*
CCCNC(=O)[C@@H]1[C@@H](CO)[C@@H]2Cn3c(ccc(/C=C/c4ccccc4)c3=O)[C@H]1N2C(=O)c1ccncc1	-5	/	/	/	/	/	/	/
CC(C)(C)NC(=S)NCc1ccncc1	-7	0	3	8	11	23*	-2	-4
CC(C)(O)C1Cc2cc(/C=C/C(=O)O)c(O)cc2O1 (configuration not stated)	28	0	-1	-40	-14	28*	6	-8
CC(=O)N(CCC(Cc1ccccc1)c1ccco1)Cc1ccco1 (configuration not stated)	-6	0	-1	6	14	22*	4	2
Cc1[nH]n(-c2ccccc2)c(=O)c1C(c1cccc([N+](=O)[O-])c1O)c1c(C)[nH]n(-c2ccccc2)c1=O	2	0	8	22	0	24*	-10	-4
O=C(c1ccncc1)N1C[C@@H]2[C@H](c3ccccc31)[C@@H](CO)N2C(=O)c1ccccn1	6	/	/	/	/	/	/	/
COc1ccc(CN(C)C[C@H]2OCCCC[C@H](C)Oc3ccc(NS(=O)(=O)c4cccs4)cc3C(=O)N([C@@H](C)CO)C[C@@H]2C)cc1	9	/	/	/	/	/	/	/
SMILES	LGR2 inh	aDG glyco act	EBV LMP1 NFkB	TROY NFkB inh	TWEAK-Fn14 inh	HSP90 refold inh	HSP90 inh confirm	luciferase ctr
CCn1c(=O)c2cc(C(=O)N(C)c3ccc(OC)cc3OC)sc2c2ccccc21	9	0	4	22	-4	23*	8	-2
Cc1ccc2nc(NC(=O)c3ccco3)sc2c1	/	0	53*	62*	98*	45*	83*	79*
C/C(=N\NC(=O)c1cc2ccccc2cc1O)c1cccs1	-36	0	28	-8	53*	22*	34*	38*
CN(C)c1ccc(/C=C2\SC(N3CCCCC3)=NC2=O)cc1	45	0	28	74*	83*	45*	55*	60*
CN1C(C(=O)NCc2ccco2)=CC(c2ccc(F)cc2)=NS1(=O)=O	14	0	-7	12	3	56*	-1	-7
CCCc1nn(C)c(C(=O)Nc2ccccc2)c1Cl	31	0	-5	76*	81*	36*	52*	54*
CC(C)(C)C(=O)Nc1ccc(-c2cc3cc(Cl)ccc3o2)cc1	/	0	-8	61*	58*	40*	24*	12*
CCS(=O)(=O)N[C@@H]1C=C[C@H](CC(=O)NCc2ccccn2)O[C@@H]1CO	19	/	/	/	/	/	/	/
COc1cc(/C=N/NS(=O)(=O)c2ccc(C)cc2)ccc1OCc1ccc(C(=O)O)cc1	43	0	61*	-70	-13	65*	-3	-11
CN(C)c1ccc(/C=C/c2nc3ccccc3s2)cc1	/	0	25	65*	105*	76*	92*	90*
COCC(=O)N1[C@@H](C#N)[C@@H](c2ccccc2C2=CCCCC2)[C@@H]1CO	3	/	/	/	/	/	/	/
C/C(=N\Nc1ccc(Cl)c(C(=O)O)c1)c1ccc(N2CCOCC2)cc1	-46	0	-13	-32	-17	18*	9	-4
Cc1[nH]n(C(N)=S)c(=O)c1N=Nc1ccc([N+](=O)[O-])cc1Cl	-14	1	3	-33	-20	18*	-2	-19
Cc1ccc(S(=O)(=O)Nc2cccc3c2O[C@@H](CN(C)Cc2ccc(Oc4ccccc4)cc2)[C@@H](C)CN([C@@H](C)CO)C3=O)cc1	-7	/	/	/	/	/	/	/
N#CC1(C#N)COC23CCCCC2C1(C#N)C(=N)O3 (configuration not stated)	/	0	3	0	6	18*	-6	-13
CC(C)c1ccc(C(=O)Nc2ccc(CN3CCOCC3)cc2)cc1	-26	0	17	7	18	24*	19*	-10
